GLP-1R inv ag = GLP-1 receptor (human) inverse agonism; HEK293 GLP-1R CRE-luciferase, luminescence, 24 h; GLP-1R form is constitutively active; Potency, µM (titrated, usually from 38.3 µM), for the others: top-dose activity change, negative = inhibition, hits mostly inhibitors; P43220; 410,000 compounds, 1.6% hits; also: % is scaled to controls: 0 for no effect and ±100 for the full control effect; nearly all actives have a fitted effect of over 55% in size
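GLP-1R inverse agonism mode: basal reporter luminescence in engineered HEK293 cells measured after one day of compound exposure at 37 deg C, with a 12 min room-temperature detection step.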
RORg inh = blocks mouse ROR gamma transcriptional activity. Potency, µM (highest dose often 53.6 µM), for the others: at the top dose activity change, negative = inhibition, most hits filed as inhibitors. P51450. 310,000 compounds, 5.4% hits. Drosophila S2 Gal4-RORgamma UAS-luciferase reporter, 20 h; also: % is scaled to controls: 0 for no effect and ±100 for the full control effect; nearly all actives have a fitted effect of over 60% in size
Target sequence (P51450 whole entry, looked up, the tested form may be a part): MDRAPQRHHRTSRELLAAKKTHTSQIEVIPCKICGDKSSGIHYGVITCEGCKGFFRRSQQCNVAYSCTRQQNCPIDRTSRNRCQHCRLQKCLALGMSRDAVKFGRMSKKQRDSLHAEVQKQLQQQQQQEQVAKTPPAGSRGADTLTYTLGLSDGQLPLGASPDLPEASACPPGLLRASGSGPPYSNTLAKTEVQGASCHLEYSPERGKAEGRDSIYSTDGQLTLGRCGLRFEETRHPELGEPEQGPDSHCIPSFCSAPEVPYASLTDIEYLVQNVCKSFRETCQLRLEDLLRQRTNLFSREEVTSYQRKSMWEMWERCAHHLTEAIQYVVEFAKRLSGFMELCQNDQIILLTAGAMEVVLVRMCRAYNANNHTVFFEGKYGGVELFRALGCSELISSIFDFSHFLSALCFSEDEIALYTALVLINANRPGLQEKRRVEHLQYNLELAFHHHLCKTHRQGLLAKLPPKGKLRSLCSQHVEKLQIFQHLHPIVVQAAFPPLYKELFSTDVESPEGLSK
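Drosophila S2 cells stably expressing Gal4-DBD/mouse RORγ fusion under metallothionein promoter plus UAS-luciferase; compound 1 h, then 700 uM CuSO4 induction for 20 h at ambient temperature; inhibition read as reduced luminescence.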
GLP1R cytotox = cytotoxicity in counter-screen for GLP-1R inverse agonists. HEK293 cAMP-luciferase reporter cells, luminescence, 24 h. Potency, µM (highest dose often 38.3 µM), without a hit: at the top dose activity change, negative = inhibition, usual class: inhibitors. 410,000 compounds, 0.13% hits. AID 624418;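 also: loss of luciferase light is scored as toxicity; % is scaled to controls: 0 for no effect and ±100 for the full control effect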
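Here, cytotoxicity is scored as loss of luminescence. The MLSMR collection was tested on cells seeded in medium containing 10% Nu serum, with a 24 hr compound exposure preceded by 12 hours of culture.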
GLP1R ag = GLP-1 receptor (human) agonism. HEK293 GLP-1R CRE-luciferase, luminescence, 4-6 h; cells express a hypersensitive GLP-1R form. Potency, µM (highest dose often 45.6 µM), without a hit: at the top dose activation, hits mostly activators. 380,000 compounds, 0.007% hits. AID 624172; also: % of control where 0% means no effect
Gal4-VP16 FLuc = inhibits Gal4-VP16 luciferase reporter, ROR gamma counter-screen. Potency, µM (highest dose often 53.6 µM), inactives show top-dose activity, negative = inhibition, usual class: inhibitors. 310,000 compounds, 3.5% hits. AID 2546. Drosophila S2 Gal4-VP16 UAS-luciferase, luminescence, 20 h;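 also: Gal4-VP16 expression switched on by copper sulfate through the metallothionein promoter; % is scaled to controls: 0 for no effect and ±100 for the full control effect; nearly all actives have a fitted effect of over 50% in size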
Active calls of the source: *; ? = inconclusive; / = no result shown; [ ] = dose if it differs, or a comment. Rows were chosen to be rich in hits. Some 5.9% of all compounds tested hit in one or more screens of this group. Calls follow the shape of the dose curve; as a rule, active = well fitted curve in the direction sought with a large enough effect; inconclusive = small, poorly fitted or top-dose-only effect, or another doubt; inactive = no such curve, though single readings can be large; an effect the other way counts as inactive or inconclusive. Potency is read from the fitted curve at half-maximal effect.

SMILES | GLP-1R inv ag | RORg inh | GLP1R cytotox | GLP1R ag | Gal4-VP16 FLuc
Cc1ccc(C(=O)/C=C/Nc2cccc(O)c2)cc1 | ? | 2.2µM* | -25% | -2% | 1µM*
COc1ccccc1CNC(=O)Cc1csc2nc(-c3ccc(F)cc3)cn12 | ? | / | -9% | / | /
C=CCc1c(C)nc2nc(SCC(=O)Nc3ccc(OCC)cc3)nn2c1C | 11% | / | 1% | / | /
Cc1ccc(NC(=O)CN2C(=O)C3(SCC(=O)N3c3cccc(Cl)c3)c3ccccc32)cc1C (stereo unspecified) | ? | / | -13% | 10% | /
S=C1NC2(CCCCC2)Cc2ccccc21 | ? | 1.1µM* | ? | 12% | ?
Cc1cc(C)cc(O)c1 | / | 13% | / | / | -1%
O=C(CSc1nc2c(c(=O)[nH]1)CN(Cc1ccc(F)cc1)CC2)Nc1cccc(C(F)(F)F)c1 | ? | / | 0% | / | /
Cc1cc(F)ccc1NC(=O)CCS(=O)(=O)c1cccc2nsnc12 | 13% | / | 0% | -1% | /
COc1ccc(NC(=S)NNC(=O)c2ccccc2OC(F)F)cc1 | -19% | 13µM* | 6% | -4% | -8%
Cn1c(-c2nc(-c3ccccc3)cs2)nc2ccccc21 | / | ? | / | / | -7%
c1ccc(COc2cccc(CNCc3ccccn3)c2)cc1 | 11% | 11µM* | -11% | 8% | -19%
CCC(C)N(CCNC(=O)c1ccc2c(c1)NC(=O)c1ccccc1S2)C1CCCCC1 (stereo unspecified) | 3.5µM* | -22% | ? | 6% | -18%
Cc1ccc(NC(=O)Cn2cc3c(n2)CCC(C)C3)cc1C (stereo unspecified) | -24% | / | -7% | / | /
CCN(CC)C(=O)c1ccc2c(=O)n(Cc3cccc(Br)c3)c(=S)[nH]c2c1 | -20% | 7.1µM* | -27% | 0% | 13µM*
CCC(C)NC(=S)N1CCN(Cc2ccccc2)CC1 (stereo unspecified) | -23% | 27% | -13% | 0% | ?
O=c1[nH]c(Cc2ccccn2)nc2scc(-c3ccccc3Cl)c12 | 2% | 6.3µM* | 32% | 16% | 11µM*
CC(=O)N1c2ccc(Cl)cc2C2C=CCC2C1c1cccc2ccccc12 (stereo unspecified) | ? | ? | ? | -3% | 22µM*
COc1ccc(/C=C/C(=O)CCC(=O)O)cc1 | 37% | -5% | 2% | 0% | -5%
COC(=O)c1c(NC(=O)C(Cl)Cl)sc2c1C(C(=O)OC)CC2 (stereo unspecified) | ? | 4µM* | -11% | 3% | 7.9µM*
O=C(Cn1cnc([N+](=O)[O-])n1)N/N=C/c1cc(Cl)ccc1O | -29% | 7.1µM* | -21% | -1% | ?
O=C(Cc1ccccc1)Nc1ccccc1Sc1ccccc1 | 11µM* | -5% | 31% | 3% | -6%
NNc1nc2c(Cl)ccc(Cl)c2s1 | ? | 11µM* | -11%[1.53 µM] | -5% | 18µM*
Cc1nnc(C)n1/N=C/c1cc(Br)cc(Br)c1O | ? | ? | 70% | 3% | ?
CCCCNC(=O)CCCCCn1c(=O)[nH]c2cc(C(=O)OC)ccc2c1=O | -17%[7.66 µM] | -24% | 0%[7.66 µM] | -3% | -2%
O=C1CC(C2CCCO2)C(=O)N1c1ccc(Cl)c(Cl)c1 (stereo unspecified) | -11% | ? | -13% | 0% | 11µM*
SMILES | GLP-1R inv ag | RORg inh | GLP1R cytotox | GLP1R ag | Gal4-VP16 FLuc
Cc1cc(C)c2c(=O)n(CC(=O)Nc3ccc(Cl)cc3)sc2n1 | 8% | ? | -9% | -2% | 13µM*
c1ccc(COc2ncnc3c2ncn3CCCNC2CCN(Cc3ccccc3)CC2)cc1 | 7.1µM* | / | ? | -1% | /
O=c1c(-c2ccccc2)nc2cnc(N3CCOCC3)nc2n1CCc1ccccc1 | / | -22% | / | / | -3%
Cc1ccc2oc(C(=O)Nc3c(C(=O)c4ccc(C)c(F)c4)oc4ccccc34)cc(=O)c2c1 | -9% | / | -1% | / | /
CCOC(=O)C1OC1C(=O)N[C@@H](CC(C)C)C(=O)NCCC(C)C (stereo partly specified) | / | 26% | / | / | 4%
Cc1ccc(C(c2sc3nc(-c4ccco4)nn3c2O)N2CCN(Cc3ccccc3)CC2)cc1 (stereo unspecified) | -28% | / | -4% | / | /
COc1cc(C(=O)Nc2ccc(S(=O)(=O)N(C)c3ccccc3)cc2)cc(OC)c1OC | ? | ? | -16% | 0% | 10%
Cc1cc(C)cc(N=Cc2ccc([N+](=O)[O-])s2)c1 | 85% | ? | ? | 3% | 18µM*
Cc1ccc(NNC(=O)C(O)(c2cccc(C(F)(F)F)c2)c2cccc(C(F)(F)F)c2)cc1 | 3.2µM* | ? | ? | -29% | ?
COc1ccc(-n2c(-c3ccccc3)nc(=S)c3c2CCCC3)cc1 | -10% | 14µM* | -5% | -13% | ?
O=C(COc1cccc2cccnc12)Nc1nccs1 | ? | ? | 5% | 0% | 18µM*
COc1ccc(C(=O)N2N=C(c3ccccc3)CC2(O)C(F)(F)F)cc1 (stereo unspecified) | ? | 16µM* | -12% | 5% | 7%[10 µM]
CCSc1nc2ccccc2n1C(=O)/C=C/c1ccc(OC)c(OC)c1 | ? | 7.1µM* | -30% | -13% | ?
O=C(COc1ccccc1Br)Nc1ccc2c(c1)OCCCO2 | ? | 18µM* | 4% | ? | -11%
O=C(Nc1cccc(-c2nc3ccccc3[nH]2)c1)c1ccco1 | 13% | 1% | -10% | 17% | ?
CCCN1CNC(=S)N(c2cc(C)ccc2C)C1 | -6% | 13µM* | -2% | -1% | 11µM*
Cc1occc1C(=O)N/N=C/c1ccc(OCc2ccccc2)cc1 | ? | ? | -8% | 16% | -89%
CN1CCN(c2ccc(Cl)cc2NC(=O)c2cc(=O)[nH]c3ccccc23)CC1 | ? | / | -30% | 17% | /
CCCC(C(=O)NCc1ccco1)N(C(=O)CNS(=O)(=O)c1ccc(Cl)cc1)C1CCCC1 (stereo unspecified) | 10µM* | 33%[0.365 µM] | -8% | -20% | /
CC(C)CC(=O)NC(=S)Nc1ccc(NC(=O)c2cccs2)cc1 | 4% | ? | -13% | 6% | 6%
CCOc1ccccc1N1CCN(c2nc3ccccc3nc2C(C#N)C(=O)OC)CC1 (stereo unspecified) | 7% | -26% | 9% | -10% | -2%
Cc1ccn2c(Nc3ccc4c(c3)OCCO4)c(-c3ccc(N(C)C)cc3)nc2c1 | 18% | / | -4% | / | /

Source: PubChem BioAssay (National Center for Advancing Translational Sciences (NCATS))
